Results reported in PubChem BioAssay (Tox21).
Values without a mark were called inactive. Records with an inconclusive call do not appear. Entries that show only a call come without a potency. Active and inactive are the calls of the source. Unless noted, calls come from the whole dose curve; as a rule, active = well fitted curve in the direction sought with a large enough effect in the repeat runs; inconclusive = weak or mixed curves; inactive = no such curve, though single readings can be large; an effect the other way counts as inactive or inconclusive.

Key:
[1] = A CellTox Green Cytotoxicity Assay to monitor cytotoxicity in HEK293 cells - 32 hour (AID 1224881); note: nearly all actives have a fitted effect of over 40% in size
Procedure, shortened: (§1)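 Fluorescence intensity, read at 0, 8, 16, 24, 32 and 40 h of compound treatment, reflected dye binding to DNA of dead HEK293 cells; compounds (23 nL, DMSO) were added 5 h after plating cells with reagent.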

[2] = A CellTox Green Cytotoxicity Assay to monitor cytotoxicity in HepG2 cells - 0 hour (AID 1224882); note: nearly all actives have a fitted effect of over 35% in size
Procedure, shortened: (§2)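 Using 1536-well format, dye-containing HepG2 suspension was seeded, allowed 5 h at 37 C/5% CO2, dosed by pintool with compounds, positive and negative controls, and imaged for fluorescence across 40 h.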

[3] = A CellTox Green Cytotoxicity Assay to monitor cytotoxicity in HEK293 cells - 8 hour (AID 1224884); note: nearly all actives have a fitted effect of over 35% in size
Procedure, shortened: as §1

[4] = qHTS RealTime-Glo MT Cell Viability Assay in HepG2 cells - 16 hour (AID 1224885); note: nearly all actives have a fitted effect of over 50% in size
Procedure, shortened: (§3)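 Compound treatment began 5 h after plating HepG2 cells (600/well) with NanoLuc luciferase and prosubstrate. Plates stayed at 37 C for 40 h; luminescence was captured at six time points, 0 h through 40 h.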

[5] = qHTS RealTime-Glo MT Cell Viability Assay in HEK293 cells - 8 hour (AID 1224887); note: nearly all actives have a fitted effect of over 50% in size; note: potency is the fitted concentration of half-maximal effect
Procedure, shortened: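 Viable HEK293 cells reduce a cell-permeant prosubstrate; the product diffuses out and is consumed by NanoLuc in the medium to give light. Compounds went in after a 5 h incubation and plates were read over the treatment course.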

[6] = A CellTox Green Cytotoxicity Assay to monitor cytotoxicity in HEK293 cells - 16 hour (AID 1224888); note: nearly all actives have a fitted effect of over 35% in size
Procedure, shortened: as §1

[7] = qHTS RealTime-Glo MT Cell Viability Assay in HepG2 cells - 0 hour (AID 1224889); note: nearly all actives have a fitted effect of over 50% in size
Procedure, shortened: as §3

[8] = A CellTox Green Cytotoxicity Assay to monitor cytotoxicity in HepG2 cells - 8 hour (AID 1224890); note: nearly all actives have a fitted effect of over 45% in size
Procedure, shortened: as §2

[9] = qHTS assay to identify small molecule antagonists of the estrogen receptor alpha (ER-alpha) signaling pathway using the BG1 cell line in the presence of 0.1 nM 17-beta-estradiol - cell viability counter screen (AID 1259241); note: nearly all actives have a fitted effect of over 40% in size
Procedure, shortened: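 Cells were plated and left 24 hr, compounds in DMSO were pinned in, 17beta-estradiol was added to 0.1 nM final, and after 22 hr CellTiter-Fluor reagent was added for 30 min before fluorescence was read.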

[10] = qHTS assay to identify small molecule antagonists of the androgen receptor (AR) signaling pathway using the MDA cell line in the presence of 0.5 nM R1881 - cell viability counter screen (AID 1259242); note: nearly all actives have a fitted effect of over 45% in size
Procedure, shortened: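 Viability of MDA-kb2 cells was multiplexed with the luciferase AR readout; after 16 hr with compounds and R1881 at 0.5 nM final, CellTiter-Fluor fluorescence was recorded.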

[11] = target: Androgen receptor (Homo sapiens) (UniProt P10275); assay: qHTS assay to identify small molecule antagonists of the androgen receptor (AR) signaling pathway using the MDA cell line in the presence of 0.5 nM R1881 (AID 1259243); note: nearly all actives have a fitted effect of over 50% in size; note: potency is the fitted concentration of half-maximal effect
Chain of Androgen receptor (Homo sapiens) (P10275 whole entry, looked up): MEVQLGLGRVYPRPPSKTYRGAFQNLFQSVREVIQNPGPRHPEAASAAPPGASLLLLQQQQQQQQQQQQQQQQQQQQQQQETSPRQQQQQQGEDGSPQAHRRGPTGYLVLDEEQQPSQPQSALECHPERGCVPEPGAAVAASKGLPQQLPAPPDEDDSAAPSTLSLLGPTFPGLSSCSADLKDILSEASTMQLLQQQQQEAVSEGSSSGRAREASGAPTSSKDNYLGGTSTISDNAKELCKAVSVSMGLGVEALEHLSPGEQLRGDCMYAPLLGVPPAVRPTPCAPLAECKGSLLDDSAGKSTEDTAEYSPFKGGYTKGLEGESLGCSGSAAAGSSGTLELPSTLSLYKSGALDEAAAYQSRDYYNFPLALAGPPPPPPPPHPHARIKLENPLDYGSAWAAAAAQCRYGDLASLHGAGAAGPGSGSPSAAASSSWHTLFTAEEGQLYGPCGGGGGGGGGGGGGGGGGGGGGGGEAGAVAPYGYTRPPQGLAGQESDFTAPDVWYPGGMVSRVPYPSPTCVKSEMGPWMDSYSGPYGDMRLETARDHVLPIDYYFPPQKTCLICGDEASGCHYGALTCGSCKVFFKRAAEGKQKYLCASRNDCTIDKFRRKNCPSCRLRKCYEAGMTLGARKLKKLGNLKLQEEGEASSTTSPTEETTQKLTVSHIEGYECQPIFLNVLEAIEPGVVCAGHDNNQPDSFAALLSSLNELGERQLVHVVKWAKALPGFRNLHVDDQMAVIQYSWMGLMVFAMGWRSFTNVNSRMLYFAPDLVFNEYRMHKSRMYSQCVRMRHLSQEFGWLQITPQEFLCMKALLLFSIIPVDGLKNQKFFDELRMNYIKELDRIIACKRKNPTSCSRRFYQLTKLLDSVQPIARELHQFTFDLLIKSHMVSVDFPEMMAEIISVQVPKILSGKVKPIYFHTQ
Procedure, shortened: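 Reporter cells cultured without CO2 receive test chemicals, then 0.5 nM R1881 final; after 16 hr at 37C, ONE-Glo is added and light output recorded.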

[12] = target: Estrogen receptor (Homo sapiens) (UniProt P03372); assay: qHTS assay to identify small molecule antagonists of the estrogen receptor alpha (ER-alpha) signaling pathway using the BG1 cell line in the presence of 0.1 nM 17-beta-estradiol (AID 1259244); note: nearly all actives have a fitted effect of over 50% in size; note: potency is the fitted concentration of half-maximal effect
Chain of Estrogen receptor (Homo sapiens) (P03372 whole entry, looked up): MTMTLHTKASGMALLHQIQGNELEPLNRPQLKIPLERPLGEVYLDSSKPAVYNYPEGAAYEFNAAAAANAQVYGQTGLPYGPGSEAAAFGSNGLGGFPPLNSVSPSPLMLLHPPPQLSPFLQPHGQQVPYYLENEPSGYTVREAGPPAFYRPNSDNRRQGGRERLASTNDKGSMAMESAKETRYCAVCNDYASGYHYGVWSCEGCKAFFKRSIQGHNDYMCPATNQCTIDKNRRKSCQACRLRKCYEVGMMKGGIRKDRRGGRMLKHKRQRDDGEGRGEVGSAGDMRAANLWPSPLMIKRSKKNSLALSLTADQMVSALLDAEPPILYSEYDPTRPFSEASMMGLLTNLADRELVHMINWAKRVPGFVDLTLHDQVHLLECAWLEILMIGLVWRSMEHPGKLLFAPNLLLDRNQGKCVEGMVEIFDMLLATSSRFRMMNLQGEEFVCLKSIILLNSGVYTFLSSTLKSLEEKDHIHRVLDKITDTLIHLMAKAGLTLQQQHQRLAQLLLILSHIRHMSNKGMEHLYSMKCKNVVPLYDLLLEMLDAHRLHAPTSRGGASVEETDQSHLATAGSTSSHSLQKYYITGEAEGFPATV
Procedure, shortened: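 Estradiol at 0.1 nM (final) stimulates the endogenous ER-alpha of VM7Luc4E2 cells carrying an ERE-driven luciferase; compounds are co-incubated 22 h at 37C and luciferase output quantified by luminescence.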

[13] = qHTS assay to identify small molecule HDAC inhibitors (AID 1259364); note: potency is the fitted concentration of half-maximal effect;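 note: wild-type HCT-116 cells with endogenous class I/II HDAC activity; nearly all actives have a fitted effect of over 45% in size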
Procedure, shortened: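 Read-out: luminescence of HDAC-Glo I/II reagent, 30 min RT, reflecting class I/II deacetylase activity in whole HCT-116 cells pre-exposed 2 h to DMSO-dissolved compounds.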

[14] = qHTS assay to identify small molecule HDAC inhibitors - cell viability counter screen (AID 1259365)
Procedure, shortened: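 Counter screen in wild-type HCT-116 cells: compounds dissolved in DMSO are pin-transferred onto overnight-plated cells and left 2hr at 37C. ATP-based CellTiter-Glo luminescence then measures viable cells.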

[15] = qHTS assay to identify small molecule agonists of the sonic hedgehog signaling (Shh) pathway - cell viability counter screen (AID 1259366); note: nearly all actives have a fitted effect of over 50% in size; note: potency is the fitted concentration of half-maximal effect
Procedure, shortened: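 Cells are plated at 2,000 per well and left 4hr at 37C, 5% CO2 before compound addition. After 23hr of treatment, CellTiter-Fluor reagent is added for 1hr at 37C and fluorescence is measured.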

[16] = qHTS assay to identify small molecule antagonists of the sonic hedgehog signaling (Shh) pathway - cell viability counter screen (AID 1259367); note: nearly all actives have a fitted effect of over 55% in size
Procedure, shortened: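 Using CellTiter-Fluor, viability of Gli1-Luc reporter 3T3 cells is read by fluorescence in the wells used for the Shh luciferase assay. Treatment lasts 23 hr with conditioned medium, then reagent 1 hr at 37C.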

[17] = qHTS assay to identify small molecule agonists of the sonic hedgehog signaling (Shh) pathway (AID 1259368; calls by dose curve;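 note: NIH/3T3-derived 3T3Gli1-Luc cells carrying a stable Gli1-driven firefly luciferase reporter; series mostly up to about 92 µM; nearly all actives have a fitted effect of over 15% in size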)
Procedure, shortened: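 A Gli1 transcriptional response element controlled firefly luciferase in 3T3Gli1-Luc cells. Compounds and a positive control were added 4 hr after plating, and cells were incubated a further 24 hr at 37 C before luminescence detection.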

[18] = qHTS assay to identify small molecule phospholipidosis (PLD) inducers (AID 1259344; active = well fitted curve in the direction sought with a large enough effect; an effect the other way counts as inactive or inconclusive)
Procedure, shortened: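 Fluorescent phospholipid staining (LipidTOX Red) measured by automated microscopy in fixed HepG2 cells after 24 h treatment; nuclei counterstained with Hoechst 33342; amiodarone as reference inducer.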

[19] = A CellTox Green Cytotoxicity Assay to monitor cytotoxicity in HepG2 cells - 32 hour (AID 1224883); note: nearly all actives have a fitted effect of over 50% in size
Procedure, shortened: as §2

[20] = qHTS RealTime-Glo MT Cell Viability Assay in HEK293 cells - 24 hour (AID 1224886); note: nearly all actives have a fitted effect of over 50% in size; note: potency is the fitted concentration of half-maximal effect
Procedure, shortened: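 Quantitative high-throughput screen of the Tox21 10K library in HEK293: cells and RealTime-Glo reagents plated together, compound added at 5 h, luminescence monitored through 40 h at 37 C.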

Compound	Potency [1]	outcome [2]	Potency [3]	Potency [4]	Potency [5]	Potency [6]	Potency [7]	Potency [8]	outcome [9]	outcome [10]	Potency [11]	Potency [12]	Potency [13]	outcome [14]	Potency [15]	Potency [16]	outcome [17]	outcome [18]	Potency [19]	Potency [20]
O=CNC(N1CCN(C(NC=O)C(Cl)(Cl)Cl)CC1)C(Cl)(Cl)Cl (stereo unspecified)	inactive	inactive	inactive	inactive	inactive	inactive	inactive	inactive	inactive	inactive	30.6 µM (active)	inactive	inactive	inactive	inactive	inactive	inactive			
O=C(CCCN1CCC(n2c(=O)[nH]c3ccccc32)CC1)c1ccc(F)cc1	inactive	inactive	inactive	inactive		inactive	inactive	inactive	inactive	inactive			inactive	inactive	inactive	inactive	inactive	inactive		
CC(C)[N+](=O)[O-]	inactive	inactive	inactive	inactive	inactive	inactive	inactive	inactive		inactive			inactive	inactive	inactive	inactive	inactive			
ClC(Cl)(Cl)C(Cl)(Cl)Cl	inactive		inactive	inactive	inactive	inactive		inactive	inactive	inactive		inactive	inactive	inactive	inactive	inactive	inactive		inactive	inactive
O=C(NCO)NCO	inactive		inactive	inactive	inactive	inactive	inactive	inactive	inactive	inactive		inactive	inactive	inactive	inactive		inactive		inactive	inactive
CC(C)(C)C(=O)C(Oc1ccc(Cl)cc1)n1cncn1 (stereo unspecified)	inactive	inactive	inactive	inactive	inactive	inactive		inactive	inactive	inactive		inactive	inactive	inactive	inactive		inactive			
CNC(=O)N(C)c1nc2ccccc2s1	inactive		inactive	inactive	inactive	inactive	inactive	inactive	inactive	inactive	inactive		545 nM (active)	inactive	inactive		inactive		inactive	inactive
O=C(N[C@H]1CN2CCC1CC2)c1cc2ccoc2cn1	inactive	inactive	inactive	inactive	inactive	inactive	inactive	inactive		inactive	inactive	inactive	inactive	inactive	inactive	inactive	inactive			
CCC#N	inactive	inactive	inactive	inactive	inactive	inactive		inactive	inactive	inactive			inactive	inactive	inactive	inactive	inactive			inactive
ClC(Cl)C(Cl)Cl	inactive	inactive	inactive	inactive	inactive		inactive	inactive	inactive	inactive		inactive	inactive	inactive	inactive	inactive				inactive
CC1CCC(=O)O1 (stereo unspecified)	inactive	inactive	inactive	inactive	inactive			inactive	inactive	inactive			inactive	inactive	inactive		inactive			inactive
CCCCOC(=O)[C@@H](C)Oc1ccc(Oc2ccc(C#N)cc2F)cc1	inactive		inactive	inactive	12.2 µM (active)	inactive	inactive		inactive	inactive		inactive	inactive	inactive	inactive	inactive	inactive		inactive	19.4 µM (active)
CN(C)CCc1ccc(O)cc1	inactive		inactive	inactive	inactive	inactive	inactive	inactive	inactive	inactive			inactive	inactive	inactive	inactive	inactive	inactive	inactive	inactive
CCOP(=O)(N=C1SCCS1)OCC	inactive	inactive		inactive	inactive	inactive	inactive		inactive	inactive		inactive	inactive	inactive	inactive	inactive	inactive			
COc1cccc2c1cc([N+](=O)[O-])c1c(C(=O)O)cc3c(c12)OCO3	inactive	inactive	inactive	inactive	inactive	inactive		inactive				6.86 µM (active)	inactive		12.2 µM (active)		inactive			3.09 µM (active)
Fc1cc(Br)ccc1CBr	inactive	inactive	inactive	inactive	inactive		inactive	inactive	inactive	inactive	inactive	inactive	inactive	inactive	inactive	inactive	inactive			
CCC/C(=N\OCC)C1=C(O)CC(CC(C)SCC)CC1=O (stereo unspecified)	inactive	inactive	inactive	inactive	inactive		inactive	inactive		inactive		inactive	inactive	inactive	inactive					
O=C1OC(c2ccc(O)c(S(=O)(=O)O)c2)(c2ccc(O)c(S(=O)(=O)O)c2)c2c(Br)c(Br)c(Br)c(Br)c21	inactive		inactive	inactive	inactive	inactive	inactive	inactive	inactive	inactive		inactive	inactive	inactive	inactive	inactive		inactive	inactive	inactive
